This is part of a sample that, as a whole, favours compounds with a hit. Of some 83,000 tested, about 20% had one in any assay.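 Compound tested at a single concentration for 48 hours in 96-well plates; a percent growth value below 10 was scored as active.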 A number with no mark means an inactive call. Activity calls are given as the source filed them.

Among the test systems are HCT-15 colon; HT29 colon; SNB-75 CNS; SNB-19 CNS; U251 CNS; PC-3 prostate; SK-MEL-5 melanoma; UACC-62 melanoma; LOX IMVI melanoma; SK-MEL-28 melanoma; SK-MEL-2 melanoma; EKVX NSCLC; SN12C renal; UO-31 renal; TK-10 renal; ACHN renal; CAKI-1 renal; A498 renal; CCRF-CEM leukemia.
What all share (experiment): NCI-60 one-dose screen, 48 h (100 = growth as untreated, 0 = no growth, -100 = all killed)
Conditions in all cases: 10 µM

As for `CC[C@@]1(O)C(=O)OCc2c1cc1n(c2=O)Cc2c-1nc1cc(F)c(C)c3c1c2[C@@H](N)CC3`, the growth with HCT-15 colon was 5.44% (active); with HT29 colon, -11.1% (active); in the experiment with SNB-75 CNS it was -26.1% (active); with SNB-19 CNS it was 1.87% (active); with U251 CNS, -42.1% (active); in the experiment with PC-3 prostate, 22.5%. The growth in the experiment on SK-MEL-5 melanoma was -78.4% (active); in the experiment on UACC-62 melanoma it was -78.1% (active); in the experiment with LOX IMVI melanoma, -74.2% (active); in the experiment on SK-MEL-28 melanoma, -15.7% (active); in the experiment on SK-MEL-2 melanoma, -29.2% (active); in the experiment on EKVX NSCLC it was 15.4%. The growth is 1.83% (active) in the experiment with SN12C renal; -82.4% (active) in the experiment with UO-31 renal; 6.02% (active) in the experiment with TK-10 renal; -57.8% (active) in the experiment on ACHN renal; -22.9% (active) in the experiment on CAKI-1 renal; -89.6% (active) with A498 renal. Also, the growth in the experiment on CCRF-CEM leukemia is 13.4%.

For the compound `Cc1ccc(NC(=O)c2ccc(-n3c(=O)[nH]c4ccccc4c3=O)cc2)cc1`, the growth in the experiment with HCT-15 colon is 88.7%; in the experiment with HT29 colon, 104%; in the experiment on SNB-75 CNS, 50.5%; in the experiment with SNB-19 CNS, 68.4%; with U251 CNS, 91.9%; with PC-3 prostate it was 96.1%. Moreover, the growth was 90.9% in the experiment with SK-MEL-5 melanoma; 82.4% with UACC-62 melanoma; 85.1% in the experiment on LOX IMVI melanoma; 102% in the experiment with SK-MEL-28 melanoma; 97.8% with SK-MEL-2 melanoma; 84.8% in the experiment on EKVX NSCLC. Besides, the growth was 69.4% with SN12C renal; -16.8% (active) in the experiment with UO-31 renal; 96.3% in the experiment on TK-10 renal; 68.3% with ACHN renal; 88.4% with CAKI-1 renal; 107% with A498 renal. In the experiment with CCRF-CEM leukemia, the growth is 60.7%.

For `COc1cc(/C=C/C(=O)c2ccc(S(=O)(=O)NCCNc3nc(Nc4ccc(F)cc4)nc(N(C)C)n3)cc2)cc(OC)c1OC`, the growth was -65.9% (active) with HCT-15 colon; -56.7% (active) with HT29 colon; 88.2% in the experiment on SNB-75 CNS; 15.6% with SNB-19 CNS; -81.2% (active) in the experiment with U251 CNS; 9.45% (active) in the experiment with PC-3 prostate. In addition, the growth was 32.4% with SK-MEL-5 melanoma; 34.2% in the experiment on UACC-62 melanoma; -100% (active) in the experiment with LOX IMVI melanoma; 18% in the experiment with SK-MEL-28 melanoma; 98.4% in the experiment with SK-MEL-2 melanoma; 48.4% with EKVX NSCLC. Besides, the growth in the experiment on SN12C renal was -32.1% (active); with UO-31 renal, 40.2%; with TK-10 renal, 66.3%; in the experiment with ACHN renal, -49% (active); in the experiment on CAKI-1 renal, 20.1%; in the experiment with A498 renal, 81.3%. Further, the growth in the experiment with CCRF-CEM leukemia was 8.16% (active).

For `COc1ccc(-c2nc(S(=O)(=O)c3ccc(C)cc3)c(S(C)(=O)=O)o2)cc1`, the growth was -72.6% (active) in the experiment with HCT-15 colon; -74.8% (active) in the experiment on HT29 colon; 43.6% in the experiment with SNB-75 CNS; 65.5% in the experiment on SNB-19 CNS; -90.3% (active) with U251 CNS; 20.8% in the experiment on PC-3 prostate. The growth in the experiment with SK-MEL-5 melanoma was 10.1%; in the experiment on UACC-62 melanoma, -58.2% (active); in the experiment with LOX IMVI melanoma, -89.1% (active); with SK-MEL-28 melanoma, -98.2% (active); with SK-MEL-2 melanoma, -62.4% (active); with EKVX NSCLC, 36.8%. The growth was -73.3% (active) in the experiment with SN12C renal; -100% (active) in the experiment with UO-31 renal; -100% (active) in the experiment on TK-10 renal; -100% (active) in the experiment on ACHN renal; -100% (active) in the experiment with CAKI-1 renal; 116% in the experiment on A498 renal. The growth with CCRF-CEM leukemia is -50.5% (active).

Turning to `CN1CCN(c2ccc(Nc3nc(N4CCN(S(=O)(=O)c5ccc(Cl)cc5)CC4)c4sccc4n3)cc2)CC1`, the growth in the experiment on HCT-15 colon is -78.6% (active); with HT29 colon it was -51.3% (active); with SNB-75 CNS, 67.1%; in the experiment with SNB-19 CNS, 28.4%; with U251 CNS it was -85.2% (active); in the experiment on PC-3 prostate, 28.5%. For the same compound, the growth in the experiment on SK-MEL-5 melanoma was -100% (active); in the experiment with UACC-62 melanoma, -90.3% (active); in the experiment with LOX IMVI melanoma, -90.1% (active); in the experiment with SK-MEL-28 melanoma it was -98.6% (active); in the experiment with SK-MEL-2 melanoma, 79.4%; in the experiment with EKVX NSCLC it was 62.1%. Further, the growth in the experiment on SN12C renal is 91.9%; with UO-31 renal, 64.2%; in the experiment on TK-10 renal, 85.9%; in the experiment with ACHN renal, -64.4% (active); with CAKI-1 renal, 7.7% (active); in the experiment on A498 renal, 125%. For the same compound, in the experiment on CCRF-CEM leukemia, the growth is 1.87% (active).

`CN1CCN(c2ccc(Nc3nc(NCCNC(=O)c4ccc(C(F)(F)F)cc4)c4sccc4n3)cc2)CC1`: the growth was -42.6% (active) in the experiment with HCT-15 colon; -67% (active) with HT29 colon; -10.7% (active) in the experiment on SNB-75 CNS; 31.5% with SNB-19 CNS; -17.7% (active) with U251 CNS; 41% in the experiment on PC-3 prostate. Also, the growth was -99.5% (active) with SK-MEL-5 melanoma; -89.7% (active) with UACC-62 melanoma; -93.9% (active) in the experiment on LOX IMVI melanoma; -96.3% (active) in the experiment on SK-MEL-28 melanoma; -41.9% (active) in the experiment with SK-MEL-2 melanoma; 59.7% with EKVX NSCLC. The growth was 73.6% in the experiment with SN12C renal; 4.76% (active) in the experiment with UO-31 renal; 12% with TK-10 renal; 10.7% in the experiment on ACHN renal; 22.5% in the experiment on CAKI-1 renal; 69% in the experiment on A498 renal. For the same compound, the growth in the experiment with CCRF-CEM leukemia is -31.1% (active).

For `COc1ccc(-c2nc(S(=O)(=O)c3ccccc3)c(S(C)(=O)=O)o2)cc1`, the growth is -73% (active) in the experiment with HCT-15 colon; -55.2% (active) in the experiment with HT29 colon; 77.1% in the experiment on SNB-75 CNS; 84.4% in the experiment with SNB-19 CNS; 12% in the experiment on U251 CNS; 78.2% in the experiment on PC-3 prostate. The growth is 66.5% with SK-MEL-5 melanoma; 33.5% with UACC-62 melanoma; -85.3% (active) in the experiment on LOX IMVI melanoma; -82.9% (active) in the experiment on SK-MEL-28 melanoma; 69.7% in the experiment with SK-MEL-2 melanoma; 94.1% in the experiment with EKVX NSCLC. Also, the growth with SN12C renal was -63.7% (active); in the experiment on UO-31 renal, -100% (active); in the experiment on TK-10 renal, -99.3% (active); with ACHN renal it was -100% (active); with CAKI-1 renal, -94.2% (active); in the experiment with A498 renal it was 113%. The growth with CCRF-CEM leukemia is -46.7% (active).

As to `O=S(=O)(c1ccc(Cl)cc1)c1nc(-c2ccccc2)oc1S(=O)(=O)c1ccc(Cl)cc1`, the growth with HCT-15 colon is 47.4%; with HT29 colon, 89.7%; in the experiment on SNB-75 CNS it was 76.5%; with SNB-19 CNS, 94.9%; in the experiment on U251 CNS it was 79.9%; with PC-3 prostate, 103%. Also, the growth was 91.9% with SK-MEL-5 melanoma; 90.4% with UACC-62 melanoma; 19.7% in the experiment on LOX IMVI melanoma; 104% in the experiment on SK-MEL-28 melanoma; 96.7% in the experiment on SK-MEL-2 melanoma; 92.1% in the experiment on EKVX NSCLC. For the same compound, the growth in the experiment with SN12C renal was 89.5%; in the experiment with UO-31 renal it was 64.4%; in the experiment with TK-10 renal, 97.8%; with ACHN renal, 91.9%; with CAKI-1 renal, 85.8%; with A498 renal, 122%. Further, the growth in the experiment with CCRF-CEM leukemia is -28.1% (active).

The values above are taken from PubChem BioAssay (NCI).
